Among the data in PubChem BioAssay (NCATS) are Potency values, retold here.

Holding throughout (assay): Primary qHTS to identify gynecologic anti-cancer compounds using libraries of approved drugs and bioactive compounds (AID 1345084); further: nearly all actives have a fitted effect of over 55% in size
For one experiment, the system named is CASKI. As to conditions: Gynecologic cancer cell panel viability, ATPlite luminescence, 48 h; series mostly up to 57.5 µM. A digest of the protocol: (§1)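 48 h compound exposure at 37 C, 5% CO2; five-point qHTS. ATPlite luminescence readout of cell ATP.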
A general note: ATP-based viability assays read luminescence as a measure of living cells.

The subject of the next experiment is Es-2. As to conditions: Gynecologic cancer cell panel viability, ATPlite luminescence, 48 h; series mostly up to 57.5 µM. A digest of the protocol:
as §1

The next experiment deals with HeLa. The settings on record: Gynecologic cancer cell panel viability, ATPlite luminescence, 48 h; series mostly up to 57.5 µM. A digest of the protocol: as §1
A further experiment concerns Hek293T. The settings on record: Gynecologic cancer cell panel viability, ATPlite luminescence, 48 h, control line for the selectivity index; series mostly up to 57.5 µM. Summed up:
as §1

The subject of a further experiment is JEG-3. As to conditions: Gynecologic cancer cell panel viability, ATPlite luminescence, 48 h; series mostly up to 57.5 µM. A digest of the protocol: as §1
For the next experiment, the system named is PA-1. As to conditions: Gynecologic cancer cell panel viability, ATPlite luminescence, 48 h; series mostly up to 57.5 µM. Summed up: as §1
The next experiment relates to SKOV3. The settings on record: Gynecologic cancer cell panel viability, ATPlite luminescence, 48 h; series mostly up to 57.5 µM. Summed up: as §1
Another experiment has as its system Tov-21-G. The settings on record: Gynecologic cancer cell panel viability, ATPlite luminescence, 48 h; series mostly up to 57.5 µM. Summed up: as §1
The subject of the next experiment is OV90. As to conditions: Gynecologic cancer cell panel viability, ATPlite luminescence, 48 h; series mostly up to 57.5 µM. Summed up:
as §1

Results filed as inconclusive are left out. The source made the active and inactive calls. The call rests on the fitted dose curve; in most records, active means well fitted cell-killing curve with a large enough effect; inconclusive means small, poorly fitted or top-dose-only effect, or effect the other way; inactive means flat fitted curve, though single readings scatter.
Potency means the concentration at half of the fitted maximal effect.

With `CCC1(C)CC(=O)NC1=O` (stereo not given), the Potency entry with CASKI, in the experiment with Es-2, in the experiment with HeLa, with Hek293T, in the experiment on JEG-3 and in the experiment with PA-1 was “inactive” throughout. Further, the Potency result in the experiment with SKOV3 and in the experiment on Tov-21-G was “inactive” each time.
Turning to `OCCN(CCO)c1nc(N2CCCCC2)c2nc(N(CCO)CCO)nc(N3CCCCC3)c2n1`, the Potency result in the experiment on CASKI, in the experiment on Es-2, in the experiment with Hek293T, in the experiment on JEG-3, in the experiment on PA-1 and with SKOV3 was “inactive” each time. Also, the Potency result with Tov-21-G was “inactive”.
Turning to `CNCCCC12CCC(c3ccccc31)c1ccccc12`, the Potency result in the experiment on HeLa, in the experiment with Hek293T, in the experiment with JEG-3 and in the experiment with Tov-21-G was “inactive” in each case. Moreover, the Potency was 17.8 µM (active) in the experiment on OV90 and 11.2 µM (active) in the experiment with SKOV3.
As to `CN1CCN2c3ccccc3Cc3ccccc3C2C1` (stereo not given), the Potency entry in the experiment on Es-2, with HeLa and in the experiment on JEG-3 was “inactive” throughout.
Take `Clc1ccccc1C(c1ccccc1)(c1ccccc1)n1ccnc1`: the Potency entry in the experiment on CASKI, with Es-2, in the experiment with HeLa, with JEG-3, in the experiment with SKOV3 and with Tov-21-G was “inactive” in each case.
In the case of `COc1cc2nc(N3CCN(C(=O)C4COc5ccccc5O4)CC3)nc(N)c2cc1OC` (stereo not given), the Potency entry with CASKI, in the experiment with Es-2, in the experiment on HeLa, in the experiment with Hek293T, in the experiment on JEG-3 and in the experiment on PA-1 was “inactive” throughout. In addition, in the experiment with Tov-21-G, the Potency result was “inactive”.
With `Cc1ccc(-c2cc(C(F)(F)F)nn2-c2ccc(S(N)(=O)=O)cc2)cc1`, the Potency result in the experiment with CASKI, in the experiment on Es-2, in the experiment with HeLa, in the experiment with Hek293T, with JEG-3 and in the experiment with OV90 was “inactive” each time. The Potency result with PA-1, in the experiment on SKOV3 and in the experiment with Tov-21-G was “inactive” in each case.
For the molecule `CCN1CCCC1CNC(=O)c1cc(S(=O)(=O)CC)c(N)cc1OC` (stereo not given), the Potency entry in the experiment with CASKI, in the experiment with Es-2, with HeLa, in the experiment on Hek293T, in the experiment with JEG-3 and in the experiment with OV90 was “inactive” in each case. The Potency entry in the experiment with PA-1 and with Tov-21-G was “inactive” throughout.
`COc1ccc2c(c1)c(CC(=O)O)c(C)n2C(=O)c1ccc(Cl)cc1`: the Potency entry with CASKI, in the experiment on Es-2, in the experiment with HeLa, in the experiment on Hek293T, with JEG-3 and with PA-1 was “inactive” in each case. For the same molecule, the Potency entry with SKOV3 and in the experiment on Tov-21-G was “inactive” in each case.
Take `OCCN1CCN(CCCN2c3ccccc3Sc3ccc(C(F)(F)F)cc32)CC1`: the Potency result in the experiment with Es-2, in the experiment on HeLa, in the experiment on JEG-3, in the experiment on PA-1, with SKOV3 and in the experiment with Tov-21-G was “inactive” throughout.
With `CN(C)CCCN1c2ccccc2CCc2ccc(Cl)cc21`, the Potency entry in the experiment with HeLa, in the experiment with JEG-3, in the experiment on PA-1 and with Tov-21-G was “inactive” in each case.
As to `COc1cc2nc(N3CCN(C(=O)c4ccco4)CC3)nc(N)c2cc1OC`, the Potency result in the experiment with CASKI and with HeLa was “inactive” in each case.
In the case of `CN1CCN(CCCN2c3ccccc3Sc3ccc(Cl)cc32)CC1`, the Potency entry in the experiment with CASKI, with Es-2, in the experiment on HeLa, in the experiment with Hek293T, in the experiment with JEG-3 and in the experiment on SKOV3 was “inactive” in each case. Also, the Potency result in the experiment on Tov-21-G was “inactive”.
Take `Cc1ccc(C(=O)Nc2ccc(S(=O)(=O)O)c3cc(S(=O)(=O)O)cc(S(=O)(=O)O)c23)cc1NC(=O)c1cccc(NC(=O)Nc2cccc(C(=O)Nc3cc(C(=O)Nc4ccc(S(=O)(=O)O)c5cc(S(=O)(=O)O)cc(S(=O)(=O)O)c45)ccc3C)c2)c1`: the Potency entry in the experiment on CASKI, in the experiment with Es-2, in the experiment with HeLa, in the experiment with Hek293T, in the experiment on JEG-3 and in the experiment with OV90 was “inactive” in each case. For the same molecule, the Potency entry in the experiment on PA-1, in the experiment with SKOV3 and in the experiment on Tov-21-G was “inactive” throughout.
As for `COc1cc2c(c(OC)c1OC)-c1ccc(OC)c(=O)cc1[C@@H](NC(C)=O)CC2`, the Potency in the experiment with OV90 is 0.282 µM (active).
As to `CN1CCN(C2=Nc3cc(Cl)ccc3Nc3ccccc32)CC1`, the Potency entry in the experiment on CASKI, in the experiment on Es-2, in the experiment on HeLa, in the experiment on Hek293T, in the experiment on JEG-3 and with Tov-21-G was “inactive” throughout. Moreover, in the experiment with SKOV3, the Potency was 31.6 µM (active).
On to `Cn1c(=O)c2[nH]cnc2n(C)c1=O`, for which the Potency entry with CASKI, in the experiment on Es-2, in the experiment with HeLa, with Hek293T, in the experiment with JEG-3 and with OV90 was “inactive” throughout. For the same molecule, the Potency result with PA-1, in the experiment with SKOV3 and in the experiment with Tov-21-G was “inactive” in each case.
In the case of `CN(Cc1cnc2nc(N)nc(N)c2n1)c1ccc(C(=O)N[C@@H](CCC(=O)O)C(=O)O)cc1`, the Potency was 0.199 µM (active) in the experiment with HeLa, 0.158 µM (active) in the experiment on Hek293T, 0.316 µM (active) with JEG-3 and 0.1 µM (active) in the experiment on Tov-21-G. Further, the Potency entry in the experiment with SKOV3 was “inactive”.
In the case of `CC1(CN2CCC(n3c(=O)[nH]c4ccccc43)CC2)OCc2ccccc2-n2cccc21` (stereo not given), the Potency result in the experiment with CASKI, in the experiment with Es-2, in the experiment on HeLa, in the experiment on Hek293T, in the experiment with JEG-3 and in the experiment on PA-1 was “inactive” throughout. Further, the Potency result in the experiment on SKOV3 and with Tov-21-G was “inactive” in each case.
Take `NCCS(=O)(=O)O`: the Potency entry in the experiment on CASKI, in the experiment with Es-2, with HeLa, in the experiment on Hek293T, in the experiment on JEG-3 and with OV90 was “inactive” throughout. The Potency result in the experiment with PA-1, in the experiment with SKOV3 and in the experiment with Tov-21-G was “inactive” in each case.
`CC(C(=O)O)c1cccc(C(=O)c2ccccc2)c1` (stereo not given): the Potency entry in the experiment on CASKI, in the experiment with Es-2, in the experiment with HeLa, in the experiment on Hek293T, in the experiment with JEG-3 and in the experiment on OV90 was “inactive” each time. Besides, the Potency result in the experiment with PA-1 and in the experiment with Tov-21-G was “inactive” in each case.
Consider `Clc1ccc2c(c1)C(N1CCNCC1)=Nc1ccccc1O2`, for which the Potency entry in the experiment on CASKI, in the experiment on Es-2, in the experiment with HeLa, in the experiment on Hek293T, with JEG-3 and in the experiment on OV90 was “inactive” throughout. Moreover, the Potency result in the experiment on PA-1, with SKOV3 and in the experiment on Tov-21-G was “inactive” each time.
Turning to `CC(CCc1ccc(O)cc1)NCCc1ccc(O)c(O)c1` (stereo not given), the Potency result in the experiment on CASKI, in the experiment with Es-2, in the experiment with HeLa, with Hek293T, with JEG-3 and in the experiment on OV90 was “inactive” in each case. Also, the Potency result in the experiment on Tov-21-G was “inactive”.
In the case of `COc1ccc(CCN(C)CCCC(C#N)(c2ccc(OC)c(OC)c2)C(C)C)cc1OC` (stereo not given), the Potency entry with CASKI, with Es-2, in the experiment with HeLa, in the experiment on Hek293T, in the experiment on JEG-3 and in the experiment with PA-1 was “inactive” throughout. Also, the Potency result in the experiment with SKOV3 and with Tov-21-G was “inactive” throughout.
Turning to `O=c1[nH]cc(F)c(=O)[nH]1`, the Potency result in the experiment with CASKI, in the experiment on Es-2, with HeLa, in the experiment with Hek293T, in the experiment on OV90 and with SKOV3 was “inactive” each time.
For `CC(C)Cc1ccc(C(C)C(=O)O)cc1` (stereo not given), the Potency entry with CASKI, in the experiment with Es-2, with HeLa, with Hek293T, in the experiment with JEG-3 and in the experiment on OV90 was “inactive” each time. For the same molecule, the Potency entry with PA-1 and with Tov-21-G was “inactive” each time.
For the molecule `CCOC(=O)c1ncn2c1CN(C)C(=O)c1cc(F)ccc1-2`, the Potency result with CASKI, with Es-2, with HeLa, in the experiment with Hek293T, with JEG-3 and with OV90 was “inactive” throughout. The Potency result in the experiment on PA-1, in the experiment on SKOV3 and with Tov-21-G was “inactive” each time.
Take `C[C@H]1c2cccc(O)c2C(O)=C2C(=O)[C@]3(O)C(O)=C(C(N)=O)C(=O)[C@@H](N(C)C)[C@@H]3[C@@H](O)[C@@H]21`: the Potency entry in the experiment on Es-2, in the experiment with HeLa, with Hek293T, in the experiment on JEG-3, in the experiment on OV90 and in the experiment with PA-1 was “inactive” in each case. Also, the Potency result in the experiment with SKOV3 and in the experiment with Tov-21-G was “inactive” in each case.
`Clc1ccc2nsnc2c1NC1=NCCN1`: the Potency entry with CASKI, in the experiment with Es-2, in the experiment on HeLa, with Hek293T, with JEG-3 and in the experiment on OV90 was “inactive” in each case. For the same molecule, the Potency entry with PA-1, with SKOV3 and in the experiment with Tov-21-G was “inactive” each time.
As to `CC(C)C(=O)Nc1ccc([N+](=O)[O-])c(C(F)(F)F)c1`, the Potency result with CASKI, with Es-2, with HeLa and in the experiment with Tov-21-G was “inactive” in each case.
